Assay outcomes deposited in PubChem by National Center for Advancing Translational Sciences (NCATS).
This is one part of a sample in which hits are shown more often than they occur.
Pf Dd2 inh: qHTS Primary assay for Inhibitors of Plasmodium falciparum Dd2 growth in vitro; P. falciparum Dd2 growth, SYBR Green, 72 h; Potency, µM (doses to about 28.9 µM), actives largely listed as inhibitors; 4.3% of 120,000 active; active means well fitted inhibition curve with a large enough effect; further: nearly all actives have a fitted effect of over 65% in size
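Readout: SYBR Green fluorescence, 485 nm excitation, 535 nm emission, after ~16 h lysis at 37C. Before that, Dd2-infected red cells (2.5% hematocrit) grew 72 h with compound, 29 uM top final concentration.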
Numbers stand for hits; - = inactive; ! = not confirmed by another sample; [ ] = dose if it differs, or a comment.

SMILES | Pf Dd2 inh
O=C(c1cnccn1)N1CCCC(Cc2nc(C3CCOCC3)no2)C1 (stereo not given) | -
O=C(NCCc1ccccn1)c1c[nH]c2ncccc12 | -
NC1CC(c2nnc(COc3ccc4c(c3)CCNCC4)n2C2CC2)C1 (stereo not given) | 10µM!
CCc1cccc(NC(=O)CN2CCCN(Cc3cccc(C)c3)S2(=O)=O)c1 | -
N#Cc1ccc(CN2CCn3c(nnc3C3CCCNC3)C2)cc1 (stereo not given) | -
Cc1noc(C)c1C(=O)N1Cc2ccccc2CC2(CCN(C)C2)C1 (stereo not given) | 10µM
Cc1cc(=O)n(CCN2CCOCC2)c(N2CCCC2)n1 | -
O=C1CCN(C(=O)[C@@H]2CCCN2C(=O)NCCc2ccccc2)CCCCCCN1 | -
CCOC(=O)c1ccc(NC(=O)c2c(NCc3sccc3C)sc3c2CCCCC3)cc1 | 10µM
COc1cc2c(cc1OCc1ccccc1)N(C(=O)C(C)C)CC21CCN(C)CC1 | -
Cc1noc(C)c1[S+](=O)([O-])N1CC2ON=C(C(=O)O)C2C1 (stereo not given) | -
COc1cncc(Nc2ncc(-c3cccc(N(C)C)c3)c3c2OCC3)c1 | 7.1µM
CCOC(=O)C1=C(C)N(Cc2ccc(C(=O)N3CCCCC3)cc2)C(=O)CC1c1cccc(C)c1 (stereo not given) | 5µM
O=C(CCC[C@@H]1[C@H]2CCCN3CCC[C@@H](CN1C(=O)c1ccccc1)[C@@H]23)NCCN1CCCCC1 | -
O=C1C(N2CCN(S(=O)(=O)Cc3ccc(Cl)cc3)CC2)CCN1Cc1cccnc1 (stereo not given) | -
N#Cc1cccc(S(=O)(=O)N[C@@H]2CCOC[C@H]2OCc2cscn2)c1 | -
CCOc1ccc(NC(=O)CN2CCN(Cc3ccccc3)S2(=O)=O)cc1 | 5.62µM
O=C1Cc2c(-c3ccccc3Cl)n[nH]c2CN1Cc1ccccc1 | -
CCn1c(COc2ccc(C)nc2)nnc1C1CC(N)C1 (stereo not given) | -
CCN(C(=O)Cn1c(=O)n(-c2ccccc2)c(=O)c2ccc(C(=O)NCc3ccc4c(c3)OCO4)cc21)c1cccc(C)c1 | 7.1µM
COc1ccc(Nc2nnc(-c3ccc(C)c(S(=O)(=O)NCc4nc5ccccc5[nH]4)c3)c3ccccc23)cc1 | -
O=C(Cn1nc2c(cc1=O)CCCCC2)NCCN1CCOCC1 | -
CC1=C[C@@H](CNC(=O)COc2ccccc2)[C@H](C(C)C)C[C@H]1CC(=O)NCc1cccnc1 | -
CCC(C(=O)NC1CCN(c2cn[nH]c(=O)c2)CC1)c1ccccc1 (stereo not given) | -
CCCSc1nc2ccccc2c(=O)n1-c1ccccc1OC | -
SMILES | Pf Dd2 inh
COc1cc(NC(=O)Nc2nnc(N3CCCCC3)s2)cc(OC)c1 | -
CC(=O)N1CCN(C(=O)C[C@@H]2C[C@@H](C(C)C)[C@H](CNC(=O)C3CC3)C=C2C)CC1 | -
CNC(=O)c1ccc(Nc2nnc(-c3ccc(C)c(S(=O)(=O)N(C)C)c3)c3ccccc23)cc1 | -
O=C1CCCN1CCC1CCCCN1C(=O)c1cn(Cc2ccc(F)cc2Cl)nn1 (stereo not given) | -
O=C(N[C@H](c1ccccn1)C1CC(O)C1)c1ccc2c(c1)ncn2CCO (stereo not given in full) | -
Cc1ccn2c(Nc3ccc4c(c3)OCO4)c(-c3ccc(O)cc3)nc2c1 | 12.6µM
Cc1nc(C)c(C(=O)N2CCC(N3C[C@H](O)C[C@H]3C(=O)NC3CCCCC3)CC2)s1 | -
CCN1CCN(C(=O)Cn2cccc(OC)c2=O)CC1(C)C | -
CCOc1ccc(NC(=O)Nc2nnc(N3CCCCC3C)s2)cc1 (stereo not given) | 11.2µM
O=C1NC[C@@H](CCC(=O)N2CCN(c3ccccn3)CC2)N2C[C@@H](NCc3ccc(CO)o3)C[C@@H]12 | -
COCCn1cnc2ccc(-c3cccc(O)c3)nc2c1=O | -
CCOc1ccc(NC(=O)CSc2nnc(NC(=O)Nc3ccccc3)s2)cc1 | -
COc1ccccc1OCCNC(=O)CCC[C@H]1NC[C@@H]2C[C@H]1CN(Cc1ccccc1)C2 | -
CCCNC(=O)N(C1CCOCC1)C1CCN(C(=O)c2ccc(C)c(F)c2)CC1 | -
Cc1ccc(NC(=O)Cn2c(=O)n(-c3ccccc3)c(=O)c3ccc(C(=O)NCc4ccc5c(c4)OCO5)cc32)cc1 | -
Cc1ccc(C)c2sc(N3CCN(C(=O)c4ccco4)CC3)nc12 | -
COc1ccc(CC(=O)Nc2sc3c(c2C(=O)Nc2c(C)cccc2C)CCCCC3)cc1 | -
CCOC(=O)c1c(NC(=O)c2ccc(OC)c(OC)c2)sc2c1CCCCC2 | -
O=C(CCC[C@@H]1[C@H]2CCCN3CCC[C@@H](CN1C(=O)c1ccccc1)[C@@H]23)N1CCCCC1 | -
O=C(CSc1nc(=O)[nH]c2c1CCCC2)NCc1ccccc1 | -
COc1cccc(Nc2ncc(-c3c(C)noc3C)c3c2OCC3)c1 | -
COc1cc2c(cc1Oc1ccccc1)NC(=O)C21CCN(CCC(C)C)CC1 | 6.3µM
CCN(CC)CCN(C(=O)c1ccco1)c1nc2ccc(Cl)cc2s1 | -
COc1ccc(OC2CN([S+](=O)([O-])c3ccccc3)C2)cc1 | -
Cc1ccc(Cn2c(=O)n(-c3ccccc3)c(=O)c3ccc(C(=O)NCc4ccco4)cc32)cc1 | -
SMILES | Pf Dd2 inh
COCCNC(=O)c1cc(-c2ccc(OC)cc2)nc2c1c(C)nn2-c1ccccc1 | -
Cc1cc(-c2ccc(C)c(S(=O)(=O)NCc3cccc(Br)c3)c2)on1 | -
O=C(O)C1=NOC2CN(C(=O)c3ccc4c(c3)OCO4)CC12 (stereo not given) | -
CC(C)c1nnc(C2CN(C(=O)c3ccc(OC(F)(F)F)cc3)CC23CCOCC3)o1 (stereo not given) | -
O=C(NCC1CN(C(=O)CCc2ccccc2)CC12CN(c1ccccc1)C2)c1ccccc1 (stereo not given) | -
CNC(=O)CCC[C@H]1NC[C@@H]2CC1CN(Cc1ccccc1)C2 | -
CC(C)C1=NOC2(CCCN(C(=O)c3ccccc3)C2)C1 (stereo not given) | -
O=C1Cc2c(-c3ccccc3OCc3ccccc3)n[nH]c2CN1Cc1ccccn1 | 10µM
CCNC(=O)N1CC(C(=O)NCc2cccc(C)c2)CC(c2ccc(F)c(C)c2)C1 (stereo not given) | -
O=C1NC2(CCN(C(=O)c3ccccc3F)C2)N=C1c1ccncc1 (stereo not given) | -
CN(C)C(=O)[C@@H]1CN(Cc2cccnc2)C[C@H]1CO | -
CCCN(CC1CCOC1)C(=O)Nc1cc(F)c(F)c(F)c1 (stereo not given) | -[5.79 µM]
CCN(Cc1ccccc1)C(=O)CCC[C@@H]1[C@H]2CCCN3CCC[C@@H](CN1C(=O)c1ccccc1)[C@@H]23 | 2µM
O=C1N[C@@H](Cc2c[nH]c3ccccc23)C(=O)N2CCN(C(=O)c3cccnc3)C[C@@H]12 | -
Cc1ccc(-c2nnc(Nc3ccc(C(=O)N(C)C)cc3)c3ccccc23)cc1S(=O)(=O)N(C)C | 11µM
Cc1ccccc1N(C)C1CN(Cc2cccnc2)C1 | 13µM
O=C(Cn1cccn1)N1CC(c2noc(C3CCCN3CC3CC3)n2)C1 (stereo not given) | -
CN(C)c1ccc(-c2nc3ccccn3c2Nc2ccc3c(c2)OCCO3)cc1 | 10µM
COc1ccc(-c2n[nH]c3c2CC(=O)N(Cc2ccccn2)C3)cc1F | -
COCc1ncc(CN2CCC(Cc3nncn3-c3ccccc3)CC2)cn1 | -
